The record followed here is PubChem BioAssay (NCATS).

For assay [1], the target named is Rap guanine nucleotide exchange factor 3 (Homo sapiens) (UniProt O95398). Briefly: Counterscreen qHTS for antagonist of cAMP-regulated guanine nucleotide exchange factor 3 (EPAC1) (AID 1645888).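 Also: fluorescence loss as bound BODIPY-GDP is released from Rap1B.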 The gist of the method:
(§1)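 Measured: fluorescence of BODIPY-GDP bound to Rap1B, which falls as exchange proceeds. Conditions include 50 uM competing GDP, 5 and 30 min reads, and a later cAMP challenge for antagonist detection.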
A general note: Counterscreens check selectivity or assay interference.

The target is the same in assay [2]. The assay can be described thus: Counterscreen qHTS for agonist of cAMP-regulated guanine nucleotide exchange factor 3 (EPAC1) (AID 1645889). Also: nearly all actives have a fitted effect of over 40% in size. The gist of the method:
as §1

Inconclusive results are not listed. Unmarked numbers belong to inactive results. Active and inactive are the calls of the source. Calls follow the shape of the dose curve; as a rule, active = well fitted curve in the direction sought with a large enough effect; inconclusive = small, poorly fitted or top-dose-only effect, or another doubt; inactive = no such curve, though single readings can be large; an effect the other way counts as inactive or inconclusive.
Also: % of control where 0% means no effect.

Chain of Rap guanine nucleotide exchange factor 3 (Homo sapiens) (O95398 whole entry, looked up): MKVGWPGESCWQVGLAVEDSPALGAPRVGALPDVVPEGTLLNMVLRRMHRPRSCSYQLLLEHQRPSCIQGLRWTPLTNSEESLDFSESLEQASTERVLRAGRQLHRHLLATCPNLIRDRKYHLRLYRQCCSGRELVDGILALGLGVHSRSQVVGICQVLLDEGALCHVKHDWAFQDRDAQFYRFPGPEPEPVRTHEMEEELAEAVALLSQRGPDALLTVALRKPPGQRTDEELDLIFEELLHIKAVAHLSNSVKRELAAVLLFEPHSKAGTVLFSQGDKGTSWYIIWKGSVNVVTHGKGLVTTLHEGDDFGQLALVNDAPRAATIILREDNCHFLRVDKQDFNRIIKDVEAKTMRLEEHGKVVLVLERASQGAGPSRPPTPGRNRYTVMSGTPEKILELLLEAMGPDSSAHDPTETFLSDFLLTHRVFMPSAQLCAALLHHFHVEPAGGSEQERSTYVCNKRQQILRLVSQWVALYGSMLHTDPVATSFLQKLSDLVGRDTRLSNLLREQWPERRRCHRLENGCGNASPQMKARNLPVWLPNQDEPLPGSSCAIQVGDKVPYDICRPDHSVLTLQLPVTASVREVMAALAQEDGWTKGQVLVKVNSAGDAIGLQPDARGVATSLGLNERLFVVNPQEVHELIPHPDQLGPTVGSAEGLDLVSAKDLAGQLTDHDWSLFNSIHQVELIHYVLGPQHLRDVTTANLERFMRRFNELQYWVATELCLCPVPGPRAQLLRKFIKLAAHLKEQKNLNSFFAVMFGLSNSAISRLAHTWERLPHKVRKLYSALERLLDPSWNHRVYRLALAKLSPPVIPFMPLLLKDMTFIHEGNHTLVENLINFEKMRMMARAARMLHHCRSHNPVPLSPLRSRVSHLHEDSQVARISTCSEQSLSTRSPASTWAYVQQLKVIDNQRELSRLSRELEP

As for `COc1cc(C2CC(=O)Oc3cc(C)c(Cl)c(C)c32)cc(OC)c1OC` (stereo not drawn), in assay [1], the activity change, negative = inhibition was -10.7% [at 30.8 µM]. In addition, the activation in assay [2] was 28.3% [at 30.8 µM].
For the molecule `OC[C@@H]1[C@@H](c2ccccc2)C(c2ccccc2)=NN1c1ccccc1`, the Potency result in assay [1] is “inactive”.
